Inconclusive results are not listed. Active and inactive are the calls of the source. The calls were made as follows: active = hit-call score of the fitted dose curve at least 0.9, where 1 is the maximum; inconclusive = response in the unintended direction; inactive = score below 0.9.

Experiment [1] addresses Cellular tumor antigen p53 (Homo sapiens) (UniProt P04637). In words: TOX21_p53_BLA_p2_ratio: Tox21 HCT-116 p53 Agonism Beta-lactamase Assay, Ratio, Phase 2 (AID 2283592). A digest of the protocol:
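HCT116 cells carrying a p53-responsive beta-lactamase reporter were plated, incubated 5 h at 37C, then dosed with compounds in DMSO (217-fold dilution) for 16 h. CCF4-AM substrate was added for 2 h at room temperature; the 460/530 nm emission ratio gave gain-of-signal activity relative to DMSO.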

Experiment [2] has the same target. In words: TOX21_p53_BLA_p3_ratio: Tox21 HCT-116 p53 Agonism Beta-lactamase Assay, Ratio, Phase 3 (AID 2283596). An outline of the steps:
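HCT116 p53-bla cells (4000/well) given compound in DMSO (217-fold dilution) after 5 h, incubated 16 h at 37C. CCF4-AM substrate 2 h at room temperature; 460/530 nm emission ratio, gain fitted against DMSO.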

The target is the same in experiment [3]. As to the kind of experiment: TOX21_p53_BLA_p5_ratio: Tox21 HCT-116 p53 Agonism Beta-lactamase Assay, Ratio, Phase 5 (AID 2283599). A digest of the protocol:
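HCT-116 p53-bla cells (4000/well) plated 5 h, dosed with compound (217-fold DMSO dilution) for 16 h at 37 C; CCF4-AM substrate 2 h at room temperature. Activity is the 460/530 nm emission ratio (405 nm excitation), fitted in gain-of-signal direction versus DMSO.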

The nature of experiment [4]: TOX21_p53_BLA_p5_viability: Viability Assessment in the Tox21 HCT-116 p53 Agonism Beta-lactamase Assay, Phase 5 (AID 2283600). An outline of the steps:
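Cells were plated at 4000/well, rested 5 h at 37C, then given compounds in DMSO (217-fold dilution) for 16 h at 37C, 5% CO2. Following the CCF4-AM beta-lactamase read, CellTiter-Glo was added and luminescence was read after 30 min at room temperature.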

Experiment [5] deals with Cellular tumor antigen p53 (Homo sapiens) (UniProt P04637). In words: TOX21_p53_BLA_p4_ratio: Tox21 HCT-116 p53 Agonism Beta-lactamase Assay, Ratio, Phase 4 (AID 2283601). A digest of the protocol:
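HCT-116 p53 beta-lactamase reporter cells (4000/well) preincubated 5 h, then compound (217-fold dilution of DMSO stock) for 16 h at 37C. CCF4-AM substrate added 2 h at room temperature; 460/530 nm emission ratio fitted upward versus DMSO.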

Experiment [6] can be described thus: TOX21_p53_BLA_p4_viability: Viability Assessment in the Tox21 HCT-116 p53 Agonism Beta-lactamase Assay, Phase 4 (AID 2283597).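 Also: hits lower the luminescence signal meaning cytotoxicity.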 A digest of the protocol:
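HCT116 p53-bla cells (4000/well) rested 5 h at 37C, then received compounds in DMSO (217-fold dilution) for 16 h at 37C, 5% CO2. CellTiter-Glo was added after the CCF4-AM read, and luminescence was read after 30 min at room temperature.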

Chain of Cellular tumor antigen p53 (Homo sapiens) (P04637 whole entry, looked up): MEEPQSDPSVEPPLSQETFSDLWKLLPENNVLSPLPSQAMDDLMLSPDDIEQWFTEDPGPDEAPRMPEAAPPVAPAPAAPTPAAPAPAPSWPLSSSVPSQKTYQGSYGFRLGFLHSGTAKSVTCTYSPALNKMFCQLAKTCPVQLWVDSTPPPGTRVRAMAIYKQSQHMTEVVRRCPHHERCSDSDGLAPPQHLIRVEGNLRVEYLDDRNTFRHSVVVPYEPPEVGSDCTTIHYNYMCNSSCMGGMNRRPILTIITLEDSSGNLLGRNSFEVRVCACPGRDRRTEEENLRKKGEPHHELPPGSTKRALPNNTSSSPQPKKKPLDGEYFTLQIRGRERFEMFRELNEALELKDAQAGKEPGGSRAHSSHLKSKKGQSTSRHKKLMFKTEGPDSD

Regarding `Cc1cccc(Cc2cnc[nH]2)c1C`, the outcome in experiment [1], in experiment [2], in experiment [3], in experiment [4] and in experiment [5] was inactive.

Turning to `C[C@]12CC[C@H]3[C@@H](CCC4=C(O)C(=O)CC[C@@H]43)[C@@H]1CC[C@@H]2OC(=O)CCC1CCCC1`, the outcome in experiment [1], in experiment [2], in experiment [6] and in experiment [5] was inactive.

On to `N#C/C=C/C#N`, for which the outcome in experiment [1] and in experiment [3] was inactive. Moreover, the AC50 in experiment [2] is 93.4 µM (active).

Take `CC(NC(C)(C)C)C(=O)c1cccc(Cl)c1` (stereo not given): the outcome in experiment [1], in experiment [2] and in experiment [3] was inactive.

In the case of `C[C@H]1CNCCc2ccc(Cl)cc21`, the result in experiment [1], in experiment [2], in experiment [6] and in experiment [5] was inactive.

Regarding `NCC1(CC(=O)O)CCCCC1`, the outcome in experiment [1], in experiment [2] and in experiment [3] was inactive.

As to `CN(C)CCc1c[nH]c2ccc(O)cc12`, the result in experiment [1], in experiment [2] and in experiment [3] was inactive.

As to `Cc1cccc(C#N)c1`, the result in experiment [1], in experiment [2], in experiment [3], in experiment [4] and in experiment [5] was inactive.

As for `Nc1cc(Cl)ccc1O`, the half-maximal activity concentration (AC50) is 49.9 µM (active) in experiment [1], 59.7 µM (active) in experiment [2], 62.6 µM (active) in experiment [3] and 54.8 µM (active) in experiment [5]. Further, the result in experiment [6] and in experiment [4] was inactive.

`CCN`: the result in experiment [1], in experiment [2], in experiment [3] and in experiment [5] was inactive.

Turning to `COc1ccc(C(CN(C)C)C2(O)CCCCC2)cc1` (stereo not given), the outcome in experiment [1], in experiment [2], in experiment [3], in experiment [4] and in experiment [5] was inactive.

The values above are taken from PubChem BioAssay (EPA / NIEHS).
